Laboratory results: PubChem BioAssay (NCI)
The panel holds about 83,000 compounds, 20% with a hit somewhere; the sample as a whole holds those more often.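 Single-dose data. Exposure time 48 hours. Values below 10 considered active.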 Active and inactive are the calls of the source.

Tested on: HL-60(TB) leukemia
Assay: NCI-60 one-dose screen, 48 h (100 = growth as untreated, 0 = no growth, -100 = all killed)
Settings: 10 µM unless noted

**Q.** Which growth does the source give for `O=C(O)COc1ccc2c(=O)c3sc4c(=O)c5ccccc5c(=O)c4c3c(=O)c2c1` here?
**A.** 42.7% (inactive)

**Q.** For `Cc1ccc(C(F)(F)F)cc1N1CCN(C(=O)[C@H]2C[C@H]2c2ccc(C(F)(F)F)nc2)CC1`, which growth is on record?
**A.** 81.8% (inactive)

**Q.** How did the growth turn out when `Cc1cc(C)c(C#N)c(Sc2nc(C)c([N+](=O)[O-])c(C)c2C#N)n1` was run?
**A.** 66.2% (inactive)

**Q.** `O=C1/C(=C/c2ccccc2)CCc2nc3ccccc3c(/C=C/c3ccc(Cl)cc3)c21` was tested. Which growth did it give?
**A.** 83.2% (inactive)

**Q.** `CCCCCCCCCCCCCCCCCC(=O)[O][Sn]([CH2]CCC)([CH2]CCC)[CH2]CCC` was tested. Which growth did it give?
**A.** -18.5% (active)

**Q.** With `Cc1cc(=O)[nH]c(NN=C2CCCC2)n1` as the molecule, how does the growth read?
**A.** 94.6% (inactive)

**Q.** How did the growth turn out when `Cn1cc(-c2csc(-c3cccc(F)c3)n2)c2cccnc21` was run?
**A.** 2.72% [100 µM] (active)

**Q.** Which growth does the source give for `Cc1ccc(C2(C)NC(=O)N(CC(=O)Nc3cccc(C)c3)C2=O)cc1` (stereo not given) here?
**A.** 103% (inactive)

**Q.** How did the growth turn out when `O=C(Nc1ccccc1)c1sc(-c2cccc(C(F)(F)F)c2)cc1O` was run?
**A.** 40.2% (inactive)

**Q.** With `Clc1cccc(Nc2ncnc3ccc(-c4cnc5[nH]ccc5c4)cc23)c1` as the molecule, how does the growth read?
**A.** 105% (inactive)

**Q.** `CC(=O)N[C@H](C(=O)N[C@@H](CCCNC(=N)N)C(=O)N[C@@H](CCCCN)C(=O)N[C@@H](CCCNC(=N)N)C(=O)NC(C(=O)N[C@@H](CC(C)C)C(=O)N[C@@H](CCCNC(=N)N)C(=O)N[C@@]1(C)CCC/C=C\CCC[C@@](C)(C(=O)N[C@@H](CCCNC(=N)N)C(=O)N[C@@H](CCC(=O)O)C(=O)N[C@@H](CC(C)C)C(=O)N[C@H](C(=O)N[C@@H](CCC(=O)O)C(N)=O)C(C)C)NC(=O)[C@H](CCC(N)=O)NC(=O)[C@H](CC(C)C)NC(=O)[C@H](CC(C)C)NC1=O)[C@@H](C)O)C(C)C` (stereo not given in full) was tested. Which growth did it give?
**A.** -41% (active)

**Q.** For `Nc1nc(Cl)cc(Cl)n1`, which growth is on record?
**A.** 74.2% (inactive)

**Q.** For `CS(=O)(=O)c1cccc(Nc2ncc3cc(-c4ccccc4Cl)ccc3n2)c1`, which growth is on record?
**A.** -8.46% (active)

**Q.** Which growth does the source give for `CN1CCN(c2ccc(NC(=O)c3cncnc3Nc3ccc4c(ccn4Cc4cccc(F)c4)c3)cc2)CC1` here?
**A.** -54.3% (active)

**Q.** For `O=C1c2ccccc2C(=O)c2c(NCCN=Cc3c(O)ccc4ccccc34)cccc21`, which growth is on record?
**A.** 66.3% (inactive)

**Q.** For `CCOP(=O)(NC(c1ccccc1)c1ccccc1)OCC`, which growth is on record?
**A.** 101% (inactive)

**Q.** `COc1cc(CCn2nnc3c(Nc4ccc(N5CCOCC5)cc4)ncnc32)cc(OC)c1` was tested. Which growth did it give?
**A.** 106% (inactive)

**Q.** `C=C1C(=O)O[C@H]2[C@H]1CC/C(COC(=O)/C=C/C(=O)OC/C1=C/CC[C@@]3(C)O[C@H]3[C@H]3OC(=O)C(=C)[C@@H]3CC1)=C\CC[C@@]1(C)O[C@@H]21` was tested. Which growth did it give?
**A.** -23.6% (active)

**Q.** With `CC(=O)c1ccc(NCn2nc(-c3ccc(Cl)cc3)oc2=S)cc1` as the molecule, how does the growth read?
**A.** 88.9% (inactive)

**Q.** How did the growth turn out when `CCN(Cc1cccc(S(=O)(=O)[O-])c1)c1ccc(C(=C2C=CC(=[N+](CC)Cc3cccc(S(=O)(=O)O)c3)C=C2)c2ccccc2S(=O)(=O)O)cc1` was run?
**A.** 104% (inactive)

**Q.** How did the growth turn out when `C=CCCCCCCCCC(=O)[O][Sn]([CH2]CCC)([CH2]CCC)[CH2]CCC` was run?
**A.** -15.1% (active)

**Q.** How did the growth turn out when `Nc1ccn(C2CC(O)C(CO)O2)c(=O)n1` (stereo not given) was run?
**A.** 86.1% (inactive)

**Q.** `C[C@]1(O)CC(=O)[C@]2(O)C3=C(C=C[C@]2(O)C1)C(=O)c1c(O)cccc1C3=O` was tested. Which growth did it give?
**A.** -43.8% (active)

**Q.** With `CCO/C=N/C1=C(C#N)C(c2ccc(Cl)cc2)c2c(c3ccccc3n(C)c2=O)O1` (stereo not given) as the molecule, how does the growth read?
**A.** 53.4% (inactive)

**Q.** `Cc1c(O)cc(-c2cnc(N/N=C/c3ccccc3)s2)c(O)c1C` was tested. Which growth did it give?
**A.** 19.1% (inactive)

**Q.** `COc1ccc(C(=O)c2cc(OC)c(OC)c(OC)c2OC)cc1O` was tested. Which growth did it give?
**A.** 25.2% (inactive)

**Q.** How did the growth turn out when `C[C@@H]1CCCCCCCCC[C@H](O)C(=O)C[C@@H](SC[C@@H](O)C(=O)O)C(=O)O1` was run?
**A.** 86.8% (inactive)

**Q.** With `Nc1ccc(C2c3ccccc3Oc3ccccc32)cc1` as the molecule, how does the growth read?
**A.** 115% (inactive)

**Q.** `O=[N+]([O-])c1ccc(N/N=C(\C(=N/Nc2ccc([N+](=O)[O-])cc2[N+](=O)[O-])c2ccccc2)c2ccccc2)c([N+](=O)[O-])c1` was tested. Which growth did it give?
**A.** 80.5% (inactive)

**Q.** `Nc1nc(I)c2ncn(C3OC(CO)C(O)C3O)c2n1` (stereo not given) was tested. Which growth did it give?
**A.** 99.4% (inactive)

**Q.** For `CC(=O)c1ccc(NS(=O)(=O)c2cccc(C(=O)Nc3ccc(Br)cc3)c2)cc1`, which growth is on record?
**A.** 47.3% [25 µM] (inactive)

**Q.** Which growth does the source give for `CCOC(=O)CCCn1c(-c2ccccc2)cc(-c2ccccc2)c(C#N)c1=O` here?
**A.** 77.9% (inactive)

**Q.** How did the growth turn out when `O=C1c2ccccc2-c2c1c1ccncc1c(=O)n2CCCn1ccnc1` was run?
**A.** 35.7% (inactive)

**Q.** With `COc1cc2nc3cc([N+](=O)[O-])ccc3c(Cl)c2cc1OC` as the molecule, how does the growth read?
**A.** 109% (inactive)

**Q.** How did the growth turn out when `CNC(=O)c1cc(Oc2ccc3c(c2)sc2nc(-c4ccc(NC(=O)[C@@H](NC(=O)OC)C(C)C)cc4)cn23)ccn1` was run?
**A.** 51.1% (inactive)

**Q.** Which growth does the source give for `COc1cccc(Sc2ccc([N+](=O)[O-])c3no[n+]([O-])c23)c1` here?
**A.** 2.91% (active)

**Q.** With `CCOC(=O)Nc1ccc2c(c1)C(=O)N(CCOC)c1ccccc1O2` as the molecule, how does the growth read?
**A.** -17.1% (active)

**Q.** For `Cc1cccc(-c2cn3ccnc3c(-c3ccc4ncn(Cc5ccccc5)c4c3)n2)c1`, which growth is on record?
**A.** 81.8% (inactive)

**Q.** How did the growth turn out when `COc1cc(/C=C2\Oc3cc(OCC(=O)c4ccccc4)ccc3C2=O)cc(OC)c1OC` was run?
**A.** 118% (inactive)

**Q.** With `COc1ccc([C@@H]2[C@@H](Oc3ccccc3)C(=O)N2c2cc(OC)c(OC)c(OC)c2)cc1F` as the molecule, how does the growth read?
**A.** -53.9% (active)
